# Target: GABARAPL2, P60520
# Assay: median log2 fold change of GCK-ALFA target abundance (FLAG IP / Myc IP barcode read proportion) (log2 ratio); each designed protein is fused to an ALFA-tag nanobody in HEK293 cells to bring the named protein to FLAG-tagged glucokinase (GCK); Myc marks an untargeted standard; higher = target protein stabilised (more abundant)
# Settings: target protein: 3xFLAG-MCP-GCK-ALFA reporter; HEK293 landing pad (RPLP)
# How it was run: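 Sequencing of reverse-transcribed, amplified circular RNA barcodes from anti-FLAG and anti-Myc immunoprecipitates provided the readout for an ALFA-nanobody-fused binder library recombined into HEK293 landing-pad cells. Those cells were induced with 2 μg mL^−1 doxycycline, transfected with a plasmid expressing a FLAG-tagged target and a Myc-tagged standard, and lysed after 48 h. Target abundance is the per-binder median log2 ratio of FLAG to Myc barcode read proportions. Only barcodes at a proportion of ≥10^−7 in both replicates and binders with ≥3 barcodes per replicate were kept, with a 10^−6 pseudocount added before the two replicates were pooled.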
# GABARAPL2, P60520, sequence (P60520 whole entry, the tested form may be a part): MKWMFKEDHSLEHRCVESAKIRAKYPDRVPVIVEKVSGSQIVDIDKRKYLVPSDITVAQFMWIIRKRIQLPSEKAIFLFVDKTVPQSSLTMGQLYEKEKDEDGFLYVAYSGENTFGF
row,Binder,median log2 fold change
1,GBRAPL2_0_7214 (protein) MEEFLEELKKLSIEEAAKKAVEKVREMAESGKYSLEEIEEFVEKMAEVLGEKIKKEKKEESLDIAAEAADEIRKILEKVDPRLAAYADSEIGAEIMEAEE,0.0795
2,GBRAPL2_0_7207 (protein) YEKEIEKAKTLTPEEAFKALKKLVKKLAKDKSVSKEELEALLEAILDLAYEIMAKEKTEEAEKAFDEIAEEATKAAAKRDPNLAAYIASYAGSLLMEYES,-0.0647
3,GBRAPL2_0_7209 (protein) YKERIEEAKKLSPEEAFKALKKLVKELAEDDSVSLEELEEILEAILELAYEIYKKEKTEEAEKAFDEIVDLATEAAAKRDPRLAAYIATFGGSLIMEAEL,-0.227
4,GBRAPL2_0_7205 (protein) YEEEIEKAKELSPEELFKALKELVKKLKEDDSISLEELEEILLRILELAAEKVKEVKTEEAEEAFDELVELAVEAMKKRDPNMANYIETYGGSLLYEIES,0.126
5,GBRAPL2_0_7191 (protein) YEEELKKISELPIEEFAKRGVELVERAAKDPSLTLEELEELAERVIELLIEKVKEEKTEEAEEIYVEAADRIREILLKIDPNLAADVATEAGAGLYEIES,0.23
6,GBRAPL2_0_7201 (protein) YLEEIEKAKKLSPEEAFKKLKELVKKLAEDDSISLEELEEILEKILKLAAEKVKKTKKEEDLEKFEEIVDLATEAAAKRDPLLAAYIDTYGGSLLIEVEE,0.0418
7,GBRAPL2_0_7211 (protein) MEEILEKAKKLSVEEAAKYAVETVKSLVESGSLSPEELAELATKLLKVLIEKVKKDGKEESVEIAVETADKIREILKPVDPNLAADVDTEALSEILELEE,0.109
8,GBRAPL2_0_7217 (protein) MEELIEKAKELSVEEAAELFVEEVKRLVESGKATDEELMELVEKAAEVLEEKMKESKDEEDEDIALEAADRIREILAEKDPRLAAYAYSEIGAGIMEASS,-0.0345
9,GBRAPL2_0_7208 (protein) YKERIEEAKKLSPEEAYKALKELVKEIAEDKSISAEEREEILEEIIELAYEIYKKEKTEEAEKAFDEIVDLAVKAAAKVDPNLAAYIASFGGSLIMEAES,0.152
10,GBRAPL2_0_7193 (protein) IEERIEKMKELSIEEAVKEGIEIVEEVMKDPSFTDEEKVEIAERVVDIVAEKAKEEKTEEALDLAVEFARKVREILEKISPEDAAYVETRMGAELMEIES,0.33
11,GBRAPL2_0_7199 (protein) YLEEIEKAKELSPEEAFEKLEKLVKELAEDDSISLEELEEILEAIIELAAEKVKETKREEDLEKFDRIVDLAAEAAAKRDPNLAAYIRTYGGSLLIEVEE,0.196
12,GBRAPL2_0_7216 (protein) MEELVEEARKLSIEEAAKLFVEKVKELVESGKATDEELMELVEAGAKVLGEKLKKEKKEEGLDIAMKAADEIREILEKKDPNLAAYAYSEIGAEIMEAAS,0.169
13,GBRAPL2_0_7192 (protein) YEERLEEISKLPIEEFAKEAVRIVEEAAKDPSLSLEELEEIALRAIRLLYEKVKEEKTEEAEDIYVEAADRIREILKKIDPNLAAYVATEAGALLYEWES,-0.305
14,GBRAPL2_0_7197 (protein) YLKEIEEMKKLSPEEAFEKAKELVKKLAEDKTISPEELEKILEAILELAAEIVKKTKEEKMEEKFDELADLAVKAAAKKDPNLAAYIASYAGSLRYEVES,0.245
15,GBRAPL2_0_7213 (protein) MEEFLKELKSLSIEEAAEKFVKKIEEMAKSGKYSLEEIEEIVEEMAKVLGEKVKKEKKEESLDIAAEAADKVREILEKIDPNLAAYAYSEIGAEIMEAAE,-0.118
16,GBRAPL2_0_7218 (protein) MEELVEKARKLSVEEAAELFVEKVRELVESGKATDEELEALVEAAAEVLEEKIKKNKNEKDLDIAAEAADRIREILAKKDPRLAAFADSEIGAGIMEAAS,0.21

row,Binder,median log2 fold change
1,GBRAPL2_0_7202 (protein) YLEEIEKAKELSPEELFKKLKELVEKLAEDDSISPEEKEEILLKIVELAAEKVKETKTEEDEKKFEEIVELAVKVAEKIDPNLAAYIRTHAGSLLYENES,0.0999
2,GBRAPL2_0_7198 (protein) YLERIEKAKELSPEETFKALKEIVKELAEDDSISLEELEEILEKIVELAAEKVKETKKEEDLEKFDEIVDLATEAAAKRDPNLAAYIDTYGGSLLIEVEE,0.104
3,GBRAPL2_0_7200 (protein) YLEEIEKAKELSPEEAFKKLKELVKELAEDDSISLEELEEILEKIIELAAEKVKETKSEEDLKKFDEIVDLATEAAAKRDPLLAAYIDTYGGSLLIEVEE,0.104
4,GBRAPL2_0_7195 (protein) VEEEIERISELPIEEAAEEGVRLVERVVADPSFTDEEKVEVALRVVDILAKKVKEEKTEEAEDIYVEALDEIRKLLLSVGPELANYVYAEGGSELMEIES,0.163
5,GBRAPL2_0_7210 (protein) MEKILEEAKKLSVEEAAEYAVETVEELVKSGSLSPEELAELAKELLKVLIEKVKENGKEEDVEIADETIDRVREILRPVDPRLAAYVATEGYSELLELEE,-0.00179
6,GBRAPL2_0_7203 (protein) YLEEIEKAKSLSPEELFKKLKELVKKLAEDKSISPEEKEEILEAIIKLAGEKVKETKTEETEKQFDEIVELAVEVAEKIDPNLAAYIRTLAGSLLYENES,0.0798
7,GBRAPL2_0_7222 (protein) MEELKEEMLKLSIEEASEKAVKTIKEAVESGKYSLEEIAELIEEMAEVIGELLKKEKKEESVDIAIEAADKIREILEKVDPNLAAYAYSEIGAEIMEAEE,0.133
8,GBRAPL2_0_7204 (protein) YLEKIEKAKSLSPKELFEALKKLVKELAKDKSVSPEEKEEILEAIIKLAAERVKETKTEEDEKAFEEIVKEAVKVAEKIDPNLAAYVRTYAGSLLYEIES,0.0789
9,GBRAPL2_0_7215 (protein) MEELVEEAKKLSVEEAAELFVKRVEELVESGKATREELEALVEAAAKVLGEKIKKNKNEEDLDIAAEAADRIREILAKVDPELAAYADSEIGAEIMEAFS,0.0633
10,GBRAPL2_0_7194 (protein) IEERIEELKKLSIEEAVKEGIRLVKEVKEDESFSKEEIVEIAERVAKIVAEKAKEEKTEEALDLAWKFADEVREILKEIDPNDAAYVESEIGSELMEIES,0.238
11,GBRAPL2_0_7212 (protein) MEEILEEISKLSIEEAAEKAIKLVKELVESKSLSTEELFELAKKLLEIIVEKVKEENKEESLEIARETADEIYEILKKVDPKEAAYVYTEIMEKILELEE,0.328
12,GBRAPL2_0_7220 (protein) MEEFVKEMLELSIKEAAEAAVKYIKELVESGKYSLEEIEEAVEKIAEVLGEKLKKEKKEEAEDIAMEAADEIRKILSEKDPNLAAYAYSEIGAEIMEAWS,-0.0156
13,GBRAPL2_0_7196 (protein) YLERIEKMKKLSPEEAYKEAKKLVEELAKDESISPEELEKILEAILEMMAEFVKKTKKEEMEKKFDEIADLAVEAAAKKDPNLAAYIASYAGSLRVEVES,0.192
14,GBRAPL2_0_7206 (protein) YEAEIEAAKKLTPEEAFKKLKELVKKLAKDTSLSKEELEKILEAIIDLAYEIYKKEKTEEAEEAFDEIVDLAVEAAAKRDPNLAAYIATYGGSKIMEAES,0.12
15,GBRAPL2_0_7219 (protein) MEEKVEEMKKLSIKEAAEAAVKLIKEMVESGKYSLEEIAEAVEKLAEVLGEKLKKEKKEEAEDIALEAARKIREILAKRDPNLAAYAYSEIGAEIMEASS,0.00483
16,GBRAPL2_0_7221 (protein) MEKLVEEMKKLSVEEAAERFVKEIKEAVESGKYSLDEIAELIEAMAKVLGELLKKNKKEEDFDIAMKAADEVRKILEKVDPNLAAYAYSEIGAEIMEAEE,0.0252

# — the supplement of paper PMC12632987
